Measurements: PubChem BioAssay (NCATS)
Records with an inconclusive call do not appear. Active and inactive are the calls of the source. Calls follow the shape of the dose curve; as a rule, active = well fitted cell-killing curve with a large enough effect; inconclusive = small, poorly fitted or top-dose-only effect, or effect the other way; inactive = flat fitted curve, though single readings scatter.

Assays:
Assay in all cases: Primary qHTS to identify gynecologic anti-cancer compounds using libraries of approved drugs and bioactive compounds (AID 1345084); also: nearly all actives have a fitted effect of over 55% in size
Details in all cases: Gynecologic cancer cell panel viability, ATPlite luminescence, 48 h; series mostly up to 57.5 µM
OV90 = tested on: OV90
Procedure, shortened: (§1)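 Cells, 1,000 per well, were allowed to settle for 16 h at 37 C before compound addition. Five concentrations were tested for 48 h, and viability was read by ATPlite luminescence after 15 min at room temperature.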

PA-1 = tested on: PA-1
Procedure, shortened: as §1

Tov-21-G = tested on: Tov-21-G
Procedure, shortened: as §1

Tov112D = tested on: Tov112D
Procedure, shortened: as §1

Measured: Potency

O=C(/C=C/c1ccc(O)cc1)O[C@@H]1C[C@@](O)(C(=O)O)C[C@@H](O)[C@@H]1O
inactive: all assays above

COc1cccc(OC)c1-c1cc(C(=O)N[C@@H](CC(C)C)C(=O)O)nn1-c1ccnc2cc(Cl)ccc12
inactive: all assays above

FC(F)(F)c1nnc2c(Sc3ccccc3)nc3ccc(Cl)cc3n12
inactive: all assays above

C[C@@H](CC[C@@H]1[C@@]2(C)CCCC(C)(C)C2CC[C@@]1(C)O)CC(=O)O (some centres not stated)
inactive: all assays above

COCCN1CCC(C(=O)NO)(S(=O)(=O)c2ccc(Oc3ccc(OC(F)(F)F)cc3)cc2)CC1
inactive: all assays above

Nc1c(-c2ccccc2)nc(Cl)c2c(O)n[nH]c(=O)c12
inactive: all assays above

COc1cccc(CNc2ccc(S(=O)(=O)Nc3nc4ccccc4s3)cc2)c1O
inactive: all assays above

CC(C)(O)C1CC=C(C(=O)OC[C@H]2O[C@@H](Oc3cc(C(=O)O)cc(O)c3O)[C@H](O)[C@@H](O)[C@@H]2O)CC1 (some centres not stated)
inactive: all assays above

O=C(O)c1cccc(CN2C(=O)/C(=C(\c3ccccc3)c3ccc(Cl)cc3)c3ccccc32)c1
inactive: all assays above

CC1(C(=O)O)CCCC2(C)C3CCC4CC3(CCC12)CC4(O)CO (configuration not stated)
inactive: all assays above

O=C(Nc1ccccc1)Nc1ccc(-c2ccc(C(=O)C3CCCC3C(=O)O)cc2)cc1 (configuration not stated)
inactive: all assays above

C=CCc1ccc(O[C@@H]2O[C@H](CO)[C@@H](O)[C@H](O)[C@H]2O)c(O[C@@H]2O[C@H](CO)[C@@H](O)[C@H](O)[C@H]2O)c1
inactive: all assays above

CC1(C)CCCC2(C)c3c4c(c(=O)oc(=O)c3=CCC12)=CCC1C(C)(C)CCCC41C (configuration not stated)
inactive: all assays above

CC1(C)C=Cc2c(ccc3c2N=C2C(C)(C)[C@@H]4C[C@]56CCCN5C(=O)[C@@]4(C[C@]23O)NC6=O)O1
inactive: all assays above

CCCCOc1nc(N)c2c(n1)N(Cc1cccc(CN3CCCC3)c1)CC(=O)N2
inactive: all assays above

C[C@@H]1CCC2C(C)(C)[C@H](O)[C@H](O)C[C@]2(C)[C@@]12Cc1c(O)cc3c(c1O2)CN(CCCC(=O)O)C3=O (some centres not stated)
inactive: all assays above

CC1CCCCCCCc2cc(O)cc(O)c2C(=O)O1 (configuration not stated)
inactive: all assays above

O=C1C[C@@]2(C(=O)N1)C(=O)N(Cc1ccc(Br)cc1F)C(=O)c1cccn12
inactive: all assays above

O=C(OC(C(F)(F)F)C(F)(F)F)N1CCN(Cc2cccc(Oc3ccccc3)c2)CC1
inactive: all assays above

CC(C)(O)C1OC1C1=CC(=O)C2(C)OC2C1O (configuration not stated)
inactive: all assays above

C[C@]1(C2CCCC2)Cc2cc(OCC(=O)O)c(Cl)c(Cl)c2C1=O
inactive: all assays above

CC/C=C/C=C/C1(C)OC(CC(CO)OC)=CC1=O (configuration not stated)
inactive: all assays above

O=C(Cn1c2ccccc2c2nc3n(c(=O)c21)CCS3)N1CCCC1
inactive: all assays above

CC1=CC2=C(C)C(=O)C(C)(O)C(O)C2CO1 (configuration not stated)
inactive: all assays above

Cc1c(Cc2ccc3ccccc3n2)c2cc(F)ccc2n1CC(=O)O
inactive: all assays above

C=C1C(OC(C)=O)[C@@]23CCC4[C@](C)(C(=O)O)CCC[C@@]4(C)[C@]2(O)CC[C@H]1C3 (some centres not stated)
inactive: all assays above

O=C(COCC(=O)N1CCN(C(c2ccccc2)c2ccccc2)CC1)Nc1ccc(Cl)cc1C(=O)O
inactive: all assays above

C=C1CCC2[C@@](C)(C(=O)O)CCC[C@@]2(C)[C@@H]1CCc1ccoc1 (some centres not stated)
inactive: all assays above
